Experimental data published in ChEMBL document CHEMBL3988442, “University of Dundee, Small-Polar-MMV Screening Library” (2021).
The whole screen tested about 48,000 compounds, of which about 13,000 (27%) showed an effect of 50% or more. Some of the results follow.

What follows are compounds tested on Wolbachia pipientis (assay: Anti-Wolbachia Cell-Based Screen). Conditions: 5 µM.
Type: functional
Set-up: scale not given: in the data most compounds retested in dose-response had high values

SMILES	Percent Effect
O=C(COc1ccccc1O)N1CCOC(C(F)(F)F)C1 (configuration not stated)	13.92%
Cc1cc(Cn2cc(C#N)c(=O)c3ccccc32)on1	-11.07%
CC(C)c1n[nH]c(C2CN(C(=O)Cn3ccccc3=O)CCO2)n1 (configuration not stated)	111.9%
Cc1nc(N)sc1C(=O)N1CCCC(COc2ccc(F)cc2)C1 (configuration not stated)	-20.41%
CC(NC(=O)C1=NN(C)C(=O)CC1)c1ccc(Cl)cc1Cl (configuration not stated)	-11.2%
Cn1cc(C2CC(=O)NC23CCN(Cc2nccs2)CC3)cn1 (configuration not stated)	86.17%
Cc1ccccc1C1CCN(CCn2cc(-c3nccs3)nn2)C1 (configuration not stated)	-6.567%
O=C(O)[C@@H]1CN(Cc2ccc3nsnc3c2)C[C@H]1c1ccncc1	20.11%
O=C(Nc1ccc2c(c1)OCO2)N1CCN(CCn2ccnc2)CC1	-13.91%
CC1c2ncc(CN3CCN(C)CC3)n2CCN1Cc1cccnc1.O=C(O)C(F)(F)F.O=C(O)C(F)(F)F.O=C(O)C(F)(F)F.O=C(O)C(F)(F)F (configuration not stated)	3.329%
Cc1ncsc1COC(=O)c1cccc2c1OCCO2	128%
COCCN(Cc1nccs1)C(=O)c1c(C)cc(C)[nH]c1=O	-6.144%
N#Cc1cccc(S(=O)(=O)NC2CCN(Cc3ccccc3)C2=O)c1 (configuration not stated)	-3.444%
CCCOCCn1ncc(N2CCCC2)cc1=O	0.2704%
O=C(c1cnc2c(c1)CCC2)N1CCCC(CO)(CC2CC2)C1 (configuration not stated)	-2.632%
COc1cnc(N2CC(N3CCOCC3)C2)nc1-c1ccnn1C	-5.867%
Cc1c[nH]c(C2CCCN2C(=O)CCc2c(C)n[nH]c2C)n1 (configuration not stated)	109.7%
CCn1cc(CN(C)S(=O)(=O)c2cc(Cl)ccc2Cl)cn1	2.949%
O=C(O)c1cc(-c2cccnc2)cc(S(=O)(=O)N2CCCCCC2)c1	-2.874%
COC(=O)CCC(=O)N1CCc2nc(C(=O)N3CCOCC3)sc2CC1	-7.844%
CC(=O)Nc1sccc1C(=O)C(C)(C)C	20.74%
CN(C1CCN(c2ccccn2)CC1)S(=O)(=O)c1ccccc1F	-17.13%
CC(C)CN1CC[C@@H]2[C@@H]1CCN2S(=O)(=O)c1cccs1.O=C(O)C(F)(F)F	-11.08%
c1ccc(-c2nc3c(c(NCCn4ccnn4)n2)CCNCC3)nc1	-1.189%

SMILES	Percent Effect
CN(CCc1ccncc1)C(=O)c1sccc1OC(F)F	-13.92%
COc1ccc(CN(C)C(=O)CCC(=O)c2cccs2)c(OC)c1OC	-8.068%
COc1ccc(CNC(=O)CNc2cc3c(cc2Cl)OCCCO3)cc1	0.3306%
Cc1cnc(CNC(=O)CCCn2cnc3ccccc3c2=O)cn1	123.4%
Cc1nn(C)c(N(C)C)c1CNCc1ccnn1C	-14.99%
CC(C)N(C)Cc1nnc2n1CCCN(S(=O)(=O)C1CC1)C2.O=C(O)C(F)(F)F	-4.148%
CCC(=O)N1CCN(c2cc(N(C)C)cnn2)CC1	6.449%
COCC1c2c(cnn2C)CCN1C(=O)c1cc(C)on1.O=C(O)C(F)(F)F (configuration not stated)	103.5%
Cc1n[nH]c(C2CN(C(=O)c3ccc4c(c3)COC4)CCO2)n1 (configuration not stated)	-48.4%
CCn1c(C)nnc1SCCNC(=O)Cn1cnc2ccccc2c1=O	1.964%
CCCN(CCC)C(=O)c1sc(C)nc1C	-0.04444%
COc1ccc(CN2C[C@@H]3COC[C@@H](N4CCN(C)CC4)[C@@H]3C2)cc1.O=C(O)C(F)(F)F.O=C(O)C(F)(F)F.O=C(O)C(F)(F)F	13.92%
CC(C)[C@H]1CN(c2ccnc(N)n2)C[C@@H]1NC(=O)C1(C#N)CCOCC1	89.33%
O=C(c1cc(Cl)c2c(c1)OCCCO2)N(CC1CCOC1)C1CC1 (configuration not stated)	-3.487%
Cn1cc(CN2C[C@H](N3CCOCC3)[C@@H]3OCCC[C@@H]32)cn1.O=C(O)C(F)(F)F.O=C(O)C(F)(F)F	9.025%
CCC(O)CN1CCN(C(=O)c2cc3ccccc3n2CC)CC1 (configuration not stated)	81.21%
Cc1nc(C2CCCN2Cc2nnc(C3CC3)o2)no1 (configuration not stated)	5.301%
Cc1nc(N2CCCC2C(=O)NC(C)(C)CO)nc2ccccc12 (configuration not stated)	-14.27%
O=C(O)C(F)(F)F.O=C(O)C(F)(F)F.c1csc(CN2CCO[C@@H]3CN(C4CCOCC4)C[C@@H]3C2)c1	-1.995%
O=C(O)C(F)(F)F.O[C@@H]1CCN(CC2CCOC2)[C@H]1Cc1ccccc1 (some centres not stated)	-6.584%
NC(=O)C1CCCN1Cc1ccccc1NC(=O)Cc1cccc(F)c1 (configuration not stated)	-5.666%
O=C(c1cccnc1)N1C[C@@H]2CC[C@H](C1)N(Cc1cccc(Cl)c1F)C2	-33.46%
OCCN1CCCCC1C1OCCO1 (configuration not stated)	89.19%
COC(=O)[C@@H]1C[C@H](NC(=O)Cn2c(=O)cc(C)c3ccccc32)CN1C	0.9939%

SMILES	Percent Effect
Cn1cc(CN(C(=O)C2COc3ccccc3C2)C2CC2)cn1 (configuration not stated)	-27.95%
CCCN1CCN(C(=O)c2ccc3nc(C)oc3c2)[C@H]2CS(=O)(=O)C[C@H]21	-5.857%
c1c(CN2CCOCC2)nc2n1CCN(C1CCOCC1)C2	79.69%
CN(C)C(=O)CN1CCc2ncnc(C3CC3)c2CC1	106.4%
COCc1n[nH]c2c1CN(C(=O)c1ccncc1)C2.O=C(O)C(F)(F)F	-2.458%
OCCN(Cc1cccnc1)c1ccc(Cl)cn1	-7.592%
CC(C1CCN(Cc2cnn(C)c2C2CC2)CC1)N1CCN(C)CC1 (configuration not stated)	-5.459%
CCOCCCNC(=O)Nc1ccc(F)c(C(N)=O)c1	144.9%
Cc1ccc(-c2cc(C)nc(C3CCCN3S(C)(=O)=O)n2)cc1 (configuration not stated)	112.5%
Cn1cccc1CNCc1nnc2n1CCCC2C(F)(F)F (configuration not stated)	-16.29%
Cc1cnc(-c2nc(C3CCCN(Cc4ccccc4C)C3)no2)cn1.Cl (configuration not stated)	93.62%
Cc1ccc2c(c1)OC(C)CN2C(=O)CCc1cccnc1 (configuration not stated)	9.162%
O=C(OCc1cccs1)c1cccc(C(=O)N2CCCC2)n1	-3.794%
CC1C(=O)NCCN1CCOc1ccc(C#N)cc1 (configuration not stated)	92.79%
COc1ncccc1NC(=O)N(CC(C)C)C1CC1	114.6%
CC(CNC(=O)c1cc(N2CCNC2=O)ccc1F)c1ccccc1 (configuration not stated)	-2.028%
CNC(=O)C1CN(C)CCN(C(=O)CCn2nnc3ccccc32)C1 (configuration not stated)	120.6%
CCc1nc(CN(Cc2cccs2)CC2CCCO2)no1 (configuration not stated)	3.529%
CSCC(C)(O)CNc1cccc(F)c1C#N (configuration not stated)	-5.996%
CC(C)c1nnc2n1CCN(Cc1csc(-c3cnn(C)c3)n1)C2	-7.082%
CCc1nc(CN2CCCN(C(=O)c3cn[nH]c3CC)CC2)cs1	9.391%
CN(Cc1cccnc1)[C@@H]1CN(C(=O)NC2CC2)[C@@H]2CCCO[C@H]12.O=C(O)C(F)(F)F.O=C(O)C(F)(F)F	101%
O=C(C1=CCCC1)N1CCC[C@]2(C[C@@H](OCc3ccccn3)CO2)C1.O=C(O)C(F)(F)F	5.284%
COCC(=O)N1CCC(C)(c2cc(O)[nH]n2)CC1	115.4%
